Test results reported in PubChem BioAssay (NCATS).
A number with no mark means an inactive call. Records with an inconclusive call do not appear. The source made the active and inactive calls. Unless noted, calls come from the whole dose curve; as a rule, active = well fitted curve in either direction with a large enough effect (not every such curve was filed as active); inconclusive = small, poorly fitted or top-dose-only effect, or another doubt; inactive = flat fitted curve, though single readings scatter.

Tests used:
[1] = AP1 Signaling Pathway (AID 357); conditions: ME-180 AP-1-bla reporter, EGF-induced, beta-lactamase ratio, 5 h; at 17.2 µM (top of the series) unless noted; note: % is set by controls: 0 for no effect and ±100 for the full control effect
In short: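 AP-1-bla ME-180 cells with beta-lactamase reporter under AP-1 response element, stimulated with EC50 EGF; compounds titrated, 5 hours at 37 degrees Celsius. CCF4 read at 460/530 nm ratio; positive and negative modulators judged by AC50.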

[2] = NFAT Signaling Pathway (AID 444); conditions: Jurkat NFAT-bla M1, carbachol, beta-lactamase ratio, 5 h; at 17.2 µM (top of the series) unless noted;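 note: carbachol stimulus at about its EC50 of 1 µM final; % is set by controls: 0 for no effect and ±100 for the full control effect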
In short: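 Jurkat cells with NFAT-driven β-lactamase reporter and co-expressed M1 receptor, stimulated with carbachol (final 1 uM, ~EC50), compound titration, 5 h at 37 °C. CCF4 loaded 1 h at RT; 460/530 nm ratio gave %activity and AC50.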

[3] = Stat Signaling Pathway (AID 446); conditions: ME-180 SIE beta-lactamase reporter, IL-6 stimulated, 5 h; at 17.2 µM (top of the series) unless noted;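 note: ME-180 cervical cancer cells given 40 pM IL-6 alongside compound; SIE-controlled beta-lactamase reporter measured as 460/530 nm FRET emission ratio; % is set by controls: 0 for no effect and ±100 for the full control effect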
In short: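 Screening format detects activators and inhibitors alike: ME-180 SIE-bla cells stimulated at 40 pM IL-6 for 5 hrs with compound, then dual-emission beta-lactamase read at 405 nm excitation.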

[4] = biological target: Glucocorticoid receptor (Homo sapiens) (UniProt P04150); assay: GR-GFP Redistribution (AID 450;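 active = compounds whose dose series gives a full or clear partial fitted curve of increased nuclear translocation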; note: potency is the fitted concentration of half-maximal effect); conditions: U2OS GR-GFP nuclear translocation, laser cytometry, 2 h; series mostly up to 20.6 µM
Chain of Glucocorticoid receptor (Homo sapiens) (P04150 whole entry, looked up): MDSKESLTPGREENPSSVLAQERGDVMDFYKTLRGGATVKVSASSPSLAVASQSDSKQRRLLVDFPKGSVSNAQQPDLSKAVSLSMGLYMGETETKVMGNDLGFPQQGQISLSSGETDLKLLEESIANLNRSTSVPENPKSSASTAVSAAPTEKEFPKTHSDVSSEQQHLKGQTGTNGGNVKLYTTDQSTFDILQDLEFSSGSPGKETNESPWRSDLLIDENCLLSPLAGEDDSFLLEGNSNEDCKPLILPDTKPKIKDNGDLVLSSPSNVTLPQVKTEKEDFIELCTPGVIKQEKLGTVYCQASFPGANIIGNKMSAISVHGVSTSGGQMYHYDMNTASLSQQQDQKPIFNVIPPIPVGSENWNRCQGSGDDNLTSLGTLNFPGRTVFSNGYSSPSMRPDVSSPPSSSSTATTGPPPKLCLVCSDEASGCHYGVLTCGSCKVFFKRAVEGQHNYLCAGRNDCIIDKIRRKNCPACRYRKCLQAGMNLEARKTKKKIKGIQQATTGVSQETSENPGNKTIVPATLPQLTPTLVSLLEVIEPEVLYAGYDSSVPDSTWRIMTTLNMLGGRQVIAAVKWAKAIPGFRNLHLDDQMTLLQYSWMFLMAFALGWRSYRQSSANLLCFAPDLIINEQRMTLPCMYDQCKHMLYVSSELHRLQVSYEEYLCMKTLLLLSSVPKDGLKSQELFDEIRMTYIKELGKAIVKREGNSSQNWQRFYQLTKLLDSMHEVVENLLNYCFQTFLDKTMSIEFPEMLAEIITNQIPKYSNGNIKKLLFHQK

SMILES | activity change, negative = inhibition [1] | activity change, negative = inhibition [2] | activity, negative = inhibition [3] | Potency [4]
COC(=O)c1c(C)noc1-c1cc(C)on1 | 10.7% | 10.8% | 8.94% | > 20.6 µM
O=C(CN1C(=O)c2ccccc2S1(=O)=O)NCCSCc1ccco1 | -8.94% | 8.79% | -4.36% | > 20.6 µM
CC1(C)SC2[C@H](NC(=O)C(NC(=O)N3CCNC3=O)c3ccccc3)C(=O)N2C1C(=O)O (stereo not given in full) | -0.219% | 7.62% | 1.47% | > 20.6 µM
O=c1c2c3c(sc2nc2n1CCCS2)CCCC3 | -22.8% | -17.4% | 1.96% | > 20.6 µM
O=C(COc1ccc(Cl)cc1)Nc1ccccc1CO | 6.8% | 6.35% | 0.225% | > 20.6 µM
CCN1C(=O)CC(N2CCN(c3ccc(OC)cc3)CC2)C1=O (stereo not given) | 7.27% | 1.19% | 1.34% | > 20.6 µM
Cn1c(N)c(C#N)c2c(c1=S)CSC(C)(C)C2 | 1.02% | -25.2% | -2.98% | > 20.6 µM
CN1CCc2c(sc3c2C(=O)NC(c2ccco2)N3)C1 (stereo not given) | -0.778% | -3.54% | 23.6% | > 20.6 µM
CC(=O)c1cc(C#N)c(SCC(=O)C(C)(C)C)nc1C | -4.83% | -23.2% | 12.6% | > 20.6 µM
Cc1ccccc1N1C(=O)C2ON(c3ccccc3)C(c3cccnc3)C2C1=O (stereo not given) | -2.7% | -0.971% | -4.14% | > 20.6 µM
O=C(Cc1cscn1)c1ccc(O)cc1O | 4.71% | 4.07% | 12.7% | > 20.6 µM
COc1ccc(/C(O)=C2/C(=O)C(=O)N(CCN(C)C)C2c2ccccn2)cc1OC (stereo not given) | 4.92% | -3.03% | -3.63% | > 20.6 µM
CC(C)(C)NC(=O)/C=N/O | 10.5% | 23.2% | 3.21% | > 20.6 µM
Cc1ccc(N(CN2C(=O)C3CC=CCC3C2=O)C(=O)c2ccco2)cc1Cl (stereo not given) | -4.76% | 9.09% | -11% | > 20.6 µM
CCOc1ccc(N=C(NC#N)SCC(=O)NC2CC2)cc1 | -3.71% | -22.1% | -16.7% | > 20.6 µM
CN(C)CCCN1C(=O)C(O)=C(C(=O)c2cc3ccccc3o2)C1c1ccccn1 (stereo not given) | 7.64% | 7.35% | -0.93% | > 20.6 µM
Cn1c(=O)c2c(nc(NCc3ccc4c(c3)OCO4)n2Cc2ccc(F)cc2)n(C)c1=O | -26% | -10.4% | -22% | > 20.6 µM
Cc1ccc(Cn2ncc3c(N4CCOCC4)ncnc32)cc1 | -2.95% | 19.3% | 3.94% | > 20.6 µM
COc1cccc(N2CCN(c3ncnc4c3[nH]c3ccc(F)cc34)CC2C)c1 (stereo not given) | -121% (active) | -137% (active) | -104% (active) | > 20.6 µM
Cc1cccc(-c2nnc3n2N=C(c2ccccc2)CS3)c1 | -18.5% | -10.4% | -6.13% | > 20.6 µM
CC1(C)CC(=O)C2=C(C1)OC(N)=C(C#N)[C@@]21C(=O)N(CC(N)=O)c2ccccc21 | 10.8% | 4.51% | -18.4% | > 20.6 µM
Cc1cc(SCCC(=O)O)nc2ccccc12 | 0.423% | -5.26% | 6.44% | > 20.6 µM
Cc1cccc(NC(=O)c2cc(N3CCOCC3)nc3ccccc23)c1 | -7.76% | 28.7% | -0.239% | > 20.6 µM
COCCCNC(=O)C(C#N)c1nc2ccccc2nc1N1CCCC1 (stereo not given) | 5.84% | 8.15% | 20.8% | > 20.6 µM
COc1ccc(C2=Nn3c(nnc3-c3ccccn3)SC2)cc1 | -4.44% | 2.81% | 6.62% | > 20.6 µM

SMILES | activity change, negative = inhibition [1] | activity change, negative = inhibition [2] | activity, negative = inhibition [3] | Potency [4]
CCCOc1cccc(-c2nnc(N)s2)c1 | -15.9% | -11.9% | -2.76% | > 20.6 µM
CC(C)(C)c1ccc(O)c(N)c1 | 3.38% | -5.9% | 8.3% | > 20.6 µM
COc1cccc(C2/C(=C(\O)c3ccc4c(c3)OCCO4)C(=O)C(=O)N2CCCN(C)C)c1OC (stereo not given) | 4.3% | 5.21% | 4.4% | > 20.6 µM
CC1CCc2cc(F)cc3c(O)c(C(=O)Nc4cnccn4)c(=O)n1c23 (stereo not given) | -8.92% | 19.5% | 11.1% | > 20.6 µM
CCn1c(SCC(=O)O)nc2sc3c(c2c1=O)CCC3 | 5.13% | -8.87% | -5.86% | > 20.6 µM
N#Cc1c(N)sc(=S)c2c1CCCCC2 | 10.8% | -12.9% | -20.4% | > 20.6 µM
CCOC(=O)C1(c2nc(N)cs2)COC(=O)C1 (stereo not given) | 6.34% | -1.85% | 2.25% | > 20.6 µM
COC(=O)CC1=NC(=O)CS1 | 17.8% | -3.72% | 12.3% | > 20.6 µM
COc1ccc(Cn2c(O)cc(=O)[nH]c2=O)cc1 | 27.1% | -0.64% | -3.75% | > 20.6 µM
CC(=O)Oc1ccccc1C1OC(=O)c2ccccc2N1C(C)=O (stereo not given) | 14.3% | 12.4% | 5.01% | > 20.6 µM
Cc1c(C2Nc3ccccc3NC3=C2C(=O)CC(C)(C)C3)cnn1C (stereo not given) | -9.46% | -5.95% | 14.2% | > 20.6 µM
CC1(C)Cc2c(C#N)c(SCCC#N)nc(N3CCOCC3)c2CS1 | -12.8% | 3.6% | -3.44% | > 20.6 µM
CCN(CC)CCCN1C(=O)C(=O)/C(=C(/O)c2ccc(C)cc2)C1c1ccccn1 (stereo not given) | 3.29% | 10.1% | 4.05% | > 20.6 µM
COc1ccc(N2C(=O)C3C(C2=O)C2C=CC3C23CC3)c(OC)c1 (stereo not given) | 16.2% | 5.04% | 0.0769% | > 20.6 µM
CCOC(=O)N1CCN(C2OC(=O)c3ccccc32)CC1 (stereo not given) | 0.827% | 27.2% | 25.6% | > 20.6 µM
Cc1ccc(-c2nn(CCC(=O)NCC3CCCO3)c(=O)c3ccccc23)cc1 (stereo not given) | -6.92% | -7.06% | 4.3% | > 20.6 µM
COc1ccccc1Cn1c2nc3ccccc3nc2c2c(=O)n(CC(C)C)cnc21 | -14.3% | 4.7% | -12.8% | > 20.6 µM
FC(F)(F)c1cccc(N2CCc3cn[nH]c32)c1 | -1.96% | 0.155% | -1.19% | > 20.6 µM
COc1ccc(OC)c(C2NC(=O)c3sc(=S)n(-c4ccccc4)c3N2)c1 (stereo not given) | -13.3% | -12.2% | -13.8% | > 20.6 µM
CCOC(=O)C1=C(C)NC(=O)NC1c1ccc2c(c1)OCO2 (stereo not given) | -4.59% | -26.9% | -3.46% | > 20.6 µM
CN(C)CCCn1c(NC(=O)C2CCCCC2)nc2ccccc21 | 1.38% | -10.7% | 6.97% | > 20.6 µM
COc1cc(C)nc(N(C)S(=O)(=O)c2ccccc2Cl)n1 | -3.56% | -19.3% | 1.54% | > 20.6 µM
CCc1cc(=O)oc2cc(C)c(CN3CCCCC3)c(O)c12 | 7.78% | -13.9% | -6.86% | > 20.6 µM
Cc1cc(NCC2CCCO2)n2c(nc3ccccc32)c1C#N (stereo not given) | -1.4% | -16.9% | -2.4% | > 20.6 µM
CCOC(=O)C1CCCN(c2nc3ccccc3nc2C(C#N)C(=O)OC(C)COC)C1 (stereo not given) | -5.69% | -5.6% | -14.5% | > 20.6 µM
